Article PMC7819943, “Rice protein-binding microarrays: a tool to detect cis-acting elements near promoter regions in rice”
Over roughly 68,000 sequences, “fluorescence intensity (a.u.)” has its median near 9,100; the highest 2% begin near 16,000. This excerpt belongs to a sample that is enriched for the highest values.

Each sequence was assayed against OsWRKY34 (Oryza sativa, UniProt Q0JBA9 1-250) (assay: protein-binding microarray (RPBM); PBS, 2% BSA, 51.3 ng/ul salmon testes DNA, 50 uM zinc acetate, 200 nM TF, 25 C, 1 h; high values mean tight binding). Settings: protein: recombinant; tags: N-terminal polyhistidine and DsRed monomer fusion (pET32a); label: CyDye5-dUTP incorporated in the synthesized complementary strand; 3' TTTTT single-stranded linker to array surface; dsDNA, one strand shown.
OsWRKY34, sequence (Q0JBA9 entry or part of it): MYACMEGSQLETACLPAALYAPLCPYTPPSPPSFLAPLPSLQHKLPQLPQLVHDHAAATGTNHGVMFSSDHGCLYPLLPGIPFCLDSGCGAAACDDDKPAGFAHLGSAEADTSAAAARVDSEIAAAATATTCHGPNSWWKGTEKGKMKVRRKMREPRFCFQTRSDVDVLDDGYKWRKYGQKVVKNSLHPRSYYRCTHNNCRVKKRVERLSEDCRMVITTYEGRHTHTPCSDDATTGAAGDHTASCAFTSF
Outline: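 An Axon 4000B scanner gave the binding signal as per-feature fluorescence intensity in arbitrary units. This followed washing of a custom Agilent array that had been incubated for 1 h at 25 °C with 200 nM protein in PBS, 2% BSA, salmon testes DNA and 50 µM zinc acetate. The proteins were transcription factors fused at the N-terminus to polyhistidine and DsRed, expressed in E. coli BL21-CodonPlus and purified on Ni–NTA.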

Question: How did the binding signal turn out when “TCTCCTATCCAGTTGGATTCCCAAAATTTCGCCTTTCGTCCGGAGTCACCTAGTGCAG” was run?
Answer: The binding signal was 8070 fluorescence intensity (a.u.).

Question: Which binding signal does the source give for “TGCGTGGGTCCCAACTCCGGCCGTCTTCCGCCGTTGGATCCGGAGTCACCTAGTGCAG” here?
Answer: The binding signal was 8940 fluorescence intensity (a.u.).

Question: Which binding signal does the source give for “ACACAGCCACACACCAACATGCCCTTCAGGTCTTCACACTCGGAGTCACCTAGTGCAG” here?
Answer: Its binding signal is 9550 fluorescence intensity (a.u.).

Question: How did the binding signal turn out when “CCTCATCCGCTGCTCTGCTCCCACCATTGCTGCTCTCTCTCGGAGTCACCTAGTGCAG” was run?
Answer: Its binding signal is 17700 fluorescence intensity (a.u.).

Question: “TATATACTCCCTCCATATTTTAATGTATGACGCCGTTGACCGGAGTCACCTAGTGCAG” was tested. Which binding signal did it give?
Answer: The binding signal was 9880 fluorescence intensity (a.u.).

Question: How did the binding signal turn out when “TCCATCACTAGCTATTTTGGTACTTTCATCTACTTATTACCGGAGTCACCTAGTGCAG” was run?
Answer: The binding signal was 8340 fluorescence intensity (a.u.).

Question: “AGAGGTGGAAGGGGATGGGGAGAAAAAAAAGGAGAGGGGACGGAGTCACCTAGTGCAG” was tested. Which binding signal did it give?
Answer: Its binding signal is 8410 fluorescence intensity (a.u.).

Question: For “TCATATATGAGTTTGTGGGTGTGGGTGTTTGCGAGCTTTTCGGAGTCACCTAGTGCAG”, which binding signal is on record?
Answer: Its binding signal is 30700 fluorescence intensity (a.u.).

Question: “CACCGTTAATTTTTTCTCACATGTTTGACCATTCATCTTACGGAGTCACCTAGTGCAG” was tested. Which binding signal did it give?
Answer: Its binding signal is 14400 fluorescence intensity (a.u.).

Question: “TTATGGGTATGTCACCAGGGGTTTAATCTTTCATTTTCAACGGAGTCACCTAGTGCAG” was tested. Which binding signal did it give?
Answer: The binding signal was 12300 fluorescence intensity (a.u.).

Question: With “TTGATCCTGCTTTTAGTTATAGTTTTTGTTAGGGTGTATTCGGAGTCACCTAGTGCAG” as the sequence, how does the binding signal read?
Answer: The binding signal was 10100 fluorescence intensity (a.u.).

Question: With “ACCAAACCCACGGCCTGGCCCACTGTCAGTACTAAGATAGCGGAGTCACCTAGTGCAG” as the sequence, how does the binding signal read?
Answer: Its binding signal is 9120 fluorescence intensity (a.u.).

Question: How did the binding signal turn out when “GGTAGATTATATTAGGTTTTTCTTCGTGTTGTATTCACGACGGAGTCACCTAGTGCAG” was run?
Answer: Its binding signal is 8720 fluorescence intensity (a.u.).

Question: Which binding signal does the source give for “CTCCCGTCAGTTGACCGTGTGTTGACCGTTAATTCTCAAGCGGAGTCACCTAGTGCAG” here?
Answer: Its binding signal is 17500 fluorescence intensity (a.u.).

Question: With “TCTATTTTATTTGGGTGGGGATAGTTTTAGTGGGAATTTGCGGAGTCACCTAGTGCAG” as the sequence, how does the binding signal read?
Answer: The binding signal was 24200 fluorescence intensity (a.u.).

Question: With “GTGGCCGGCGGCGTTCGGGCGTGGGCGGGGAGGCCGGATCCGGAGTCACCTAGTGCAG” as the sequence, how does the binding signal read?
Answer: Its binding signal is 13700 fluorescence intensity (a.u.).

Question: With “TATGCCTATCTGAATTGGTTACTGTTCGTTTTTCCACTTACGGAGTCACCTAGTGCAG” as the sequence, how does the binding signal read?
Answer: Its binding signal is 10800 fluorescence intensity (a.u.).

Question: How did the binding signal turn out when “AGGGCGGTGGGGCGGCAAGGGACCAGATGGTGGGGCGGCACGGAGTCACCTAGTGCAG” was run?
Answer: The binding signal was 11100 fluorescence intensity (a.u.).

Question: For “CGCGGGAATCGGCCGGCGACGTGGGGAGGTGGGGAGGAGACGGAGTCACCTAGTGCAG”, which binding signal is on record?
Answer: The binding signal was 8900 fluorescence intensity (a.u.).

Question: With “GGGAGGGGTGGCTCGGCGGCGGTGCGGGGTGGCGGTGCTCCGGAGTCACCTAGTGCAG” as the sequence, how does the binding signal read?
Answer: Its binding signal is 18700 fluorescence intensity (a.u.).

Question: For “GATTGTATATGCCTGATAGGACTAGTTAGTGTGTTTTCTTCGGAGTCACCTAGTGCAG”, which binding signal is on record?
Answer: The binding signal was 9220 fluorescence intensity (a.u.).

Question: With “CACCTTTTTTTAATTTTTTGGTTTCCAATTTTTATTTTTTCGGAGTCACCTAGTGCAG” as the sequence, how does the binding signal read?
Answer: The binding signal was 10900 fluorescence intensity (a.u.).

Question: For “GCTAGCGCTGGAATGGTCCTACTTCTTTCATTTACAACATCGGAGTCACCTAGTGCAG”, which binding signal is on record?
Answer: The binding signal was 8690 fluorescence intensity (a.u.).

Question: With “CCGCACCTCTCTCTACACGCACGCGTCTCTCCCATCTCCCCGGAGTCACCTAGTGCAG” as the sequence, how does the binding signal read?
Answer: The binding signal was 9030 fluorescence intensity (a.u.).

Question: “TTAAATATTTGAGGGGTCGATATTTCTGGTATTGGTATTACGGAGTCACCTAGTGCAG” was tested. Which binding signal did it give?
Answer: Its binding signal is 10500 fluorescence intensity (a.u.).

Question: For “GCCGGCTAAACTGGCTTATTGTACTTGCTCTTACTTGACTCGGAGTCACCTAGTGCAG”, which binding signal is on record?
Answer: The binding signal was 9430 fluorescence intensity (a.u.).

Question: Which binding signal does the source give for “TCCCCTGTTCTCGTACACAAATTCGCAGCGATCTAATAGTCGGAGTCACCTAGTGCAG” here?
Answer: The binding signal was 8480 fluorescence intensity (a.u.).

Question: With “AGTTTCAGAACTCACCTCTTTATTAATACATTTAGTTGTTCGGAGTCACCTAGTGCAG” as the sequence, how does the binding signal read?
Answer: Its binding signal is 8850 fluorescence intensity (a.u.).

Question: “TCTCGCTCGTTTTACCGCAGCATTTTGTTGTTGCTCTAGCCGGAGTCACCTAGTGCAG” was tested. Which binding signal did it give?
Answer: The binding signal was 8620 fluorescence intensity (a.u.).

Question: Which binding signal does the source give for “GTATTGCAATTTTTTTTTGTTTGTGTTGTATCTGTTCTCTCGGAGTCACCTAGTGCAG” here?
Answer: Its binding signal is 8110 fluorescence intensity (a.u.).

Question: With “TCATCCGGTGCCTGTTGTCTCTTTCTTCTCTCTCACATACCGGAGTCACCTAGTGCAG” as the sequence, how does the binding signal read?
Answer: Its binding signal is 16600 fluorescence intensity (a.u.).

Question: How did the binding signal turn out when “GTATCGCCAAGGAGGAGAGGGGAGAGGGGTGGAAGAGGAACGGAGTCACCTAGTGCAG” was run?
Answer: Its binding signal is 11900 fluorescence intensity (a.u.).

Question: For “TCCACGTTGACCACATCGCGTCACACCGTCCACGACTTTTCGGAGTCACCTAGTGCAG”, which binding signal is on record?
Answer: Its binding signal is 12700 fluorescence intensity (a.u.).

Question: For “CTTACTCTCTCCGTCTCTAAATATTTGACGCCGTTGACTTCGGAGTCACCTAGTGCAG”, which binding signal is on record?
Answer: The binding signal was 12900 fluorescence intensity (a.u.).

Question: Which binding signal does the source give for “TCCAGAAGACACCCGCCTGCTCCACTGCCGTTCCTGTCGACGGAGTCACCTAGTGCAG” here?
Answer: Its binding signal is 9120 fluorescence intensity (a.u.).

Question: Which binding signal does the source give for “ATATACATGTGATAGCTTCGTCTCAAGATACATTGTCCTACGGAGTCACCTAGTGCAG” here?
Answer: The binding signal was 9500 fluorescence intensity (a.u.).

Question: “GTATGTGGGTGGTGGTATTTTTTTTATCCTGGTTACGACCCGGAGTCACCTAGTGCAG” was tested. Which binding signal did it give?
Answer: The binding signal was 19700 fluorescence intensity (a.u.).

Question: Which binding signal does the source give for “GGTGGGCTATAAATATAGTTGGGGAGGGGAGGGAAGACCCCGGAGTCACCTAGTGCAG” here?
Answer: The binding signal was 16700 fluorescence intensity (a.u.).

Question: For “GGTTGGTTTCTTTGTTTTTCTCTTATATTTACACTATATTCGGAGTCACCTAGTGCAG”, which binding signal is on record?
Answer: Its binding signal is 23800 fluorescence intensity (a.u.).

Question: Which binding signal does the source give for “CTGGCGAGCAGAGCAGGGGAGGGGAGGGGAGGGGATCGGGCGGAGTCACCTAGTGCAG” here?
Answer: The binding signal was 14200 fluorescence intensity (a.u.).

Question: How did the binding signal turn out when “GACTTTAGTCAAAGTCATGTTGTTTCAAGTTTGACTAATTCGGAGTCACCTAGTGCAG” was run?
Answer: Its binding signal is 18800 fluorescence intensity (a.u.).

Question: Which binding signal does the source give for “CTCTCTCTCTCTCTCTCTCTCTCTCTCGATGCCGACGCTTCGGAGTCACCTAGTGCAG” here?
Answer: The binding signal was 11000 fluorescence intensity (a.u.).

Question: “CACACCTCGCCGCTCTTCCCGGCCTCCACCCGCCGCCCTTCGGAGTCACCTAGTGCAG” was tested. Which binding signal did it give?
Answer: Its binding signal is 8510 fluorescence intensity (a.u.).

Question: Which binding signal does the source give for “GGAGGGGCGGCGATCGAGCAGAGCAGGGGAGGGAATCCTGCGGAGTCACCTAGTGCAG” here?
Answer: The binding signal was 8310 fluorescence intensity (a.u.).

Question: With “CCGAGCACCCACCCGCCGCCGCCGCCGTCGCCGATTCATGCGGAGTCACCTAGTGCAG” as the sequence, how does the binding signal read?
Answer: The binding signal was 9080 fluorescence intensity (a.u.).
